Measurements taken from PubChem BioAssay.
Activity calls are given as the source filed them.

Assays:
[1] = tested on: PRMT1 (protein arginine N-methyltransferase 1); test: PRMT1 binders on small-molecule microarrays, primary screen, biochemical, small-molecule microarray, 635 nm fluorescence (AID 1088); settings: small-molecule microarray binding, higher = more signal;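 further: binding of Prmt1 protein to compounds spotted on small-molecule microarray slides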
[2] = yeast growth modulation, basal conditions, primary screen, YJM789 clinical isolate, OD600, 24 h (AID 1089);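 further: growth of clinical yeast isolate S. cerevisiae YJM 789 seeded 1000 cells per well; test concentration not given here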; settings: S. cerevisiae YJM789 growth, higher = more signal, called active from +8 up or from −8 down
[3] = fission yeast growth modulation, primary screen, strain 972, OD600, 24 h, no modulator (AID 1090);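 further: basal condition with compound alone and no growth modifier present; test concentration not given here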; settings: S. pombe 972 growth, higher = more signal, called active from +8 up or from −8 down
[4] = S. cerevisiae growth modulation with rapamycin, primary screen, strain BY4716, OD600, 96 h (AID 1091); settings: higher = more signal, called active from +8 up or from −8 down; further: test concentration not given here
[5] = target: Torsin-1A-interacting protein 2 (Homo sapiens) (UniProt Q8NFQ8); test: LULL1 binders on small-molecule microarray, primary screen, cell lysate, human LULL1 lysate, 635/667 nm fluorescence (AID 1092); settings: hLULL1 lysate binding, 635 nm fluorescence, higher = more signal;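 further: probe is lysate of COS7 cells overexpressing human LULL1; score merges per-feature 667 nm fluorescence with signal-to-noise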
Torsin-1A-interacting protein 2 (Homo sapiens), sequence (Q8NFQ8 whole entry, looked up): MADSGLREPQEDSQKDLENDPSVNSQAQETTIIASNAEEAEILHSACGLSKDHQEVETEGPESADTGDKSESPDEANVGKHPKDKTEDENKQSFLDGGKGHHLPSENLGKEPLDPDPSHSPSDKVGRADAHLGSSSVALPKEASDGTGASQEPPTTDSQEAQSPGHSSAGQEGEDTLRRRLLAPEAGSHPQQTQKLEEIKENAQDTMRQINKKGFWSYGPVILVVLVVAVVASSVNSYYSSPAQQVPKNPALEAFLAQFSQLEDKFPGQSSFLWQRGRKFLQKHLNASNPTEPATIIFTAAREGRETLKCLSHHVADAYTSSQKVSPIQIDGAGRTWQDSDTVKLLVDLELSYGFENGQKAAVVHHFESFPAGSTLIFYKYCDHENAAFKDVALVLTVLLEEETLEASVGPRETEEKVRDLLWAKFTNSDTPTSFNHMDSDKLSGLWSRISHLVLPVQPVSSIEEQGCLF

[6] = E. coli growth modulation, two-sided OD650, primary screen, E. coli filamentation project, strain DRC41, 24 h (AID 1093); settings: OD650, 24 h, higher = more signal, called active from +8 up or from −8 down;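 further: MC1000 strain lacking acrAB efflux and sulA so SOS filamentation is blocked; test concentration not given here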
[7] = small-molecule microarray binders of probe aLefty2, primary screen, biochemical, biotinylated probe, 635/667 nm fluorescence (AID 1094); settings: higher = more signal;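 further: score merges spot fluorescence near 667 nm with spot signal-to-noise ratio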
[8] = tested on: Noggin (protein binding on small-molecule microarray); test: Noggin binders on small-molecule microarray, primary screen, biochemical, 635/667 nm fluorescence (AID 1095); settings: 635 nm fluorescence, higher = more signal;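 further: score merges 667 nm feature fluorescence with signal to noise over triplicate slides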
[9] = target: Neurogenic locus notch homolog protein 3 (Homo sapiens) (UniProt Q9UM47); test: NOTCH3 binders on small-molecule microarray, primary screen, biochemical, 635/667 nm fluorescence (AID 1096); settings: NOTCH3 binding, 635 nm fluorescence, higher = more signal
Neurogenic locus notch homolog protein 3 (Homo sapiens), sequence (Q9UM47 whole entry, looked up): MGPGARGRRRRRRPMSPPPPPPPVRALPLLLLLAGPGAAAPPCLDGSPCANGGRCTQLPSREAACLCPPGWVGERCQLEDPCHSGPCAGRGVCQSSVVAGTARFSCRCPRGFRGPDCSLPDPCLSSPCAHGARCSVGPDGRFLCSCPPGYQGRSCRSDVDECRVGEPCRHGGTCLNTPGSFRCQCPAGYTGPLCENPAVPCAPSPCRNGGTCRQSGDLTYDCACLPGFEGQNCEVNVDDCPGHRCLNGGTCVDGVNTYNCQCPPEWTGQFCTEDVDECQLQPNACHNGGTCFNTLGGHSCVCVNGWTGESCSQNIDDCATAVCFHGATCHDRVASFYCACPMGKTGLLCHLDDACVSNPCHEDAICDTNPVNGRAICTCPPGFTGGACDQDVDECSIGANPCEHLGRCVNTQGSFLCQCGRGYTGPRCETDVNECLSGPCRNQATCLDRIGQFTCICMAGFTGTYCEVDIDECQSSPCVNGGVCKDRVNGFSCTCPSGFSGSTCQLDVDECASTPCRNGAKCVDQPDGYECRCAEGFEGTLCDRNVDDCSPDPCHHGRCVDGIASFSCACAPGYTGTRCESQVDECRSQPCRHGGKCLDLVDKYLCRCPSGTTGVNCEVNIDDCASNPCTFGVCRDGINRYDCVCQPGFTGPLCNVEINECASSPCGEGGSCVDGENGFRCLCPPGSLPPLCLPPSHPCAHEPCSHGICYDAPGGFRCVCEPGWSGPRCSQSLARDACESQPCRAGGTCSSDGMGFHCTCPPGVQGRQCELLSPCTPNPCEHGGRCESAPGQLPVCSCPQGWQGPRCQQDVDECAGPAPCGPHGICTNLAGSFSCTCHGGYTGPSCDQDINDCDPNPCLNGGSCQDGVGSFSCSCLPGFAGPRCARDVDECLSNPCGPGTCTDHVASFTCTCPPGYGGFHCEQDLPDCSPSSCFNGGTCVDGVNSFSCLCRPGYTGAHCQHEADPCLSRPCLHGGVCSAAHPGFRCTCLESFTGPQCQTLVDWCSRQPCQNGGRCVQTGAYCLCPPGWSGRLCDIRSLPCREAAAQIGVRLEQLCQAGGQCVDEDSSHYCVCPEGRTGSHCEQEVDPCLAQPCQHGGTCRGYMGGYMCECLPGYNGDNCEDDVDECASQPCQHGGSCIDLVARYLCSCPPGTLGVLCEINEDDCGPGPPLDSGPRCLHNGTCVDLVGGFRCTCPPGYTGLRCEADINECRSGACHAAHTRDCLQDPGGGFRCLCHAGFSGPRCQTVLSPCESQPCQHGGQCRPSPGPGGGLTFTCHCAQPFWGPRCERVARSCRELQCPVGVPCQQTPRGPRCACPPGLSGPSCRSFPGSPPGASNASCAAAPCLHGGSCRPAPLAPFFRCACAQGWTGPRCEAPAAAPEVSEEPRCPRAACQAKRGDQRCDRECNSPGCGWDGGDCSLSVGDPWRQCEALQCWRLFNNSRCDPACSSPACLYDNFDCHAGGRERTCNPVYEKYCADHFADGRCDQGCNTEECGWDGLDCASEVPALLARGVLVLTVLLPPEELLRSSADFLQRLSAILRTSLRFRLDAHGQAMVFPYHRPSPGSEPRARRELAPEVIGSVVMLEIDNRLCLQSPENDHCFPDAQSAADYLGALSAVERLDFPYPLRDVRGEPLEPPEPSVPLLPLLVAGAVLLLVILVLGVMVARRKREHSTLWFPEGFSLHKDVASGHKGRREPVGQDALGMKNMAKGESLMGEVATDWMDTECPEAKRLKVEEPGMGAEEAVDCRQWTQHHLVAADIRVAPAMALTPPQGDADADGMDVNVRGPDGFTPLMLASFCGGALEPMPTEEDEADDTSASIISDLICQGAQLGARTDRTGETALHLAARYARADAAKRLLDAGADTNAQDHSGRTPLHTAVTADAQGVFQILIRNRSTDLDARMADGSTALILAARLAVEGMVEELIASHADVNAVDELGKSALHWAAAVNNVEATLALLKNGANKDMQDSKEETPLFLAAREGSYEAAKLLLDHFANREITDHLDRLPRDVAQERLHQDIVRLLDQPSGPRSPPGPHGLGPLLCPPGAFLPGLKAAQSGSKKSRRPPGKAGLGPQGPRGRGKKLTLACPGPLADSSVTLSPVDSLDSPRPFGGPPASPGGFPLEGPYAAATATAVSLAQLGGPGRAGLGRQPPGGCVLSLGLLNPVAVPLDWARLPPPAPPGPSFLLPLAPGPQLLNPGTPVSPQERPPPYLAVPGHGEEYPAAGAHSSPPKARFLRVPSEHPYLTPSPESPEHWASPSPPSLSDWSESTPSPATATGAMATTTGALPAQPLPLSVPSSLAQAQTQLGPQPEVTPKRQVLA

[10] = small-molecule microarray binders of probe aEGFR, primary screen, biochemical, biotinylated probe, 635/667 nm fluorescence (AID 1097); settings: higher = more signal;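 further: probe is a biotinylated anti-EGFR antibody binding compounds printed on slides; score combines fluorescence near 667 nm and signal to noise of each spot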
[11] = tested on: Plasmodium falciparum Sir2 (PF13_0152, Sir2A); test: pfSir2 binders on small-molecule microarrays, primary screen, biochemical, small-molecule microarray, 635 nm fluorescence (AID 1098); settings: small-molecule microarray binding, fluorescence 635 nm; higher = more signal;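 further: score merges spot fluorescence intensity with its signal-to-noise ratio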
[12] = small-molecule microarray binders of probe aDKK1, primary screen, biochemical, biotinylated probe, 635/667 nm fluorescence (AID 1099); settings: higher = more signal;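 further: score merges 667nm spot fluorescence with signal to noise across triplicate slides; reference of the scale not given here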
[13] = small-molecule microarray binders of probe aCHRDL2, primary screen, biochemical, biotinylated probe, 635/667 nm fluorescence (AID 1100); settings: higher = more signal
[14] = splicing luciferase reporter signal modulators, primary screen, spliceosome inhibition project, cell-based, HEK293, splice +/- reporter (AID 1101); settings: luminescence, 24 h, higher = more signal, called active from +8 up or from −8 down;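 further: HEK293 cells carrying a splicing-competent luciferase reporter gene; test concentration not given here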
[15] = target: Fibroblast growth factor 10 (Homo sapiens) (UniProt O15520); test: FGF10 binders on small-molecule microarrays, primary screen, biochemical, small-molecule microarray, 635 nm fluorescence (AID 1102); settings: FGF10 binding, fluorescence 635 nm, higher = more signal
Fibroblast growth factor 10 (Homo sapiens), sequence (O15520 whole entry, looked up): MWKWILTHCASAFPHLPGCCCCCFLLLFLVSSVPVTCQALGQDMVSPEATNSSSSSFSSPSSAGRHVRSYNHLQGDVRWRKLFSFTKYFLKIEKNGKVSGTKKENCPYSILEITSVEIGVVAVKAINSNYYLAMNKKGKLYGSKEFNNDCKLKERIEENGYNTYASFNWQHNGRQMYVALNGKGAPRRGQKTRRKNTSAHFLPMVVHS

[16] = tested on: glycogen synthase kinase-3 (GSK3A per assay name; protocol says GSK3B); test: GSK3 binders on small-molecule microarrays, primary screen, biochemical, small-molecule microarray, 635 nm fluorescence, GSK3A (AID 1103); settings: small-molecule microarray binding, fluorescence 635 nm; higher = more signal; further: the record names both GSK3A and GSK3B
[17] = target: Epidermal growth factor receptor (Homo sapiens) (UniProt P00533); test: EGFR binders on small-molecule microarrays, primary screen, biochemical, small-molecule microarray, 635 nm fluorescence (AID 1104); settings: EGFR binding, higher = more signal;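 further: score merges 667 nm emission intensity with spot signal to noise over triplicate slides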
Epidermal growth factor receptor (Homo sapiens), sequence (P00533 whole entry, looked up): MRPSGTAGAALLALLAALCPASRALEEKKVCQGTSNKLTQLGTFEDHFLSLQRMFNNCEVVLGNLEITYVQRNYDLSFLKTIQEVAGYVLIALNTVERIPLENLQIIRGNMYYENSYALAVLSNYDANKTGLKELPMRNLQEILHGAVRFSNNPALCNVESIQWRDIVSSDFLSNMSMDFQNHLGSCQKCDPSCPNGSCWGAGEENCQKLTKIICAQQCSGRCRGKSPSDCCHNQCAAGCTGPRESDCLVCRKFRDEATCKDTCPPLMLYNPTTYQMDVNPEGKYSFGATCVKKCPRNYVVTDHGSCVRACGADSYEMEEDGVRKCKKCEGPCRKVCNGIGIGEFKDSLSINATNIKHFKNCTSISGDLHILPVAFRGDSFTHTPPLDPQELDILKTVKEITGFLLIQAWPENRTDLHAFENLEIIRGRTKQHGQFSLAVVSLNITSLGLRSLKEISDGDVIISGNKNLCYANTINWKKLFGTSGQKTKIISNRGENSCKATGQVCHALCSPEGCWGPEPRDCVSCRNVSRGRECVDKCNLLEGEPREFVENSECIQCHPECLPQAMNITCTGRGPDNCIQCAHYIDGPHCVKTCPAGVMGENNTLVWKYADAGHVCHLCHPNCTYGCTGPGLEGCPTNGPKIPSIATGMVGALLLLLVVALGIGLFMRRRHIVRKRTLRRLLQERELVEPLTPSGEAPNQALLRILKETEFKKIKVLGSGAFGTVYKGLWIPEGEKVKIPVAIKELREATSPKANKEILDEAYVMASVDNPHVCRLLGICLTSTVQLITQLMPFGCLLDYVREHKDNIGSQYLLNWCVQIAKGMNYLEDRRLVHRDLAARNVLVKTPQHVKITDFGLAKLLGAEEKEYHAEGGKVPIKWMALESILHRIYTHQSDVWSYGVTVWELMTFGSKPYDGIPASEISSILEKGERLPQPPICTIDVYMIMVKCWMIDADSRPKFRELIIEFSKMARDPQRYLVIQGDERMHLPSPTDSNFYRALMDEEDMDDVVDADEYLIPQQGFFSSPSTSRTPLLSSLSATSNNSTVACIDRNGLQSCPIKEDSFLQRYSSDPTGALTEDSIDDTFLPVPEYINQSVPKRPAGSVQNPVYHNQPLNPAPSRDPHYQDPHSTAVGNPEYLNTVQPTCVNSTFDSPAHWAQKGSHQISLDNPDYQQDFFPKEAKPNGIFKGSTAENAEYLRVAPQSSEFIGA

[18] = target: Follistatin-related protein 3 (Homo sapiens) (UniProt O95633); test: FSTL3 binders on small-molecule microarrays, primary screen, biochemical, small-molecule microarray, 635 nm fluorescence (AID 1105); settings: FSTL3 binding, higher = more signal;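 further: score merges emission near 667 nm and signal to noise per printed spot across three slides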
Follistatin-related protein 3 (Homo sapiens), sequence (O95633 whole entry, looked up): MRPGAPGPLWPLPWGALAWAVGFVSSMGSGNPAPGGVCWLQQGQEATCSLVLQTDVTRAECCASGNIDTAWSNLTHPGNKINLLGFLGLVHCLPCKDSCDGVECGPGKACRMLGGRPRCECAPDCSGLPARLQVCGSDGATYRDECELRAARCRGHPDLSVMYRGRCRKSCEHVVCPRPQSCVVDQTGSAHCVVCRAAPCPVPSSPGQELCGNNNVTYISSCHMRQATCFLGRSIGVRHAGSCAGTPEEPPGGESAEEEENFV

[19] = target: Dickkopf-related protein 1 (Homo sapiens) (UniProt O94907); test: DKK1 binders on small-molecule microarrays, primary screen, biochemical, small-molecule microarray, 635 nm fluorescence scan (AID 1106); settings: DKK1 binding, higher = more signal;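 further: score merges emission near 667 nm with signal to noise over three replicate slides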
Dickkopf-related protein 1 (Homo sapiens), sequence (O94907 whole entry, looked up): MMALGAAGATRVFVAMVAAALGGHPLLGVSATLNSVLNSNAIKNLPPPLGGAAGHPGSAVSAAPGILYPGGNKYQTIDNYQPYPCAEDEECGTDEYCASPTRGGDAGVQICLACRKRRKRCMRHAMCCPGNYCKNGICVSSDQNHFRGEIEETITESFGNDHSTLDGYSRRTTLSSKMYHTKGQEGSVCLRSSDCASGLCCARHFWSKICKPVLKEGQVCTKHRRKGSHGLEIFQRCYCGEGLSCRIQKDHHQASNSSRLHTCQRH

[20] = tested on: Inhibin beta A chain (activin A); test: INHBA (activin A) binders on microarrays, primary screen, biochemical, small-molecule microarray, 635 nm fluorescence scan (AID 1107); settings: small-molecule microarray binding, higher = more signal;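 further: mouse activin A protein probed at 4.33 µg/mL on printed slides; score merges bound-protein fluorescence near 667 nm with spot signal-to-noise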

CCOC(=O)C1=CCC(c2cc3ccccc3[nH]2)NC1 (stereo not given)
composite z-score [1]: 0.37
z-score [2]: -1.36 (inactive)
z-score [3]: -2.39 (inactive)
z-score [4]: 1.42 (inactive)
composite z-score [5]: 2.45
z-score [6]: -0.0849 (inactive)
composite z-score [7]: 0.389
composite z-score [8]: -0.465
composite z-score [9]: 0.335
composite z-score [10]: -0.0065
composite z-score [11]: 1.47
composite z-score [12]: 1.1
composite z-score [13]: 1.31
z-score [14]: -1.02 (inactive)
composite z-score [15]: 0.0855
composite z-score [16]: 0.233
composite z-score [17]: 0.242
composite z-score [18]: 0.0799
composite z-score [19]: -0.494
composite z-score [20]: 1.65

Cn1c(=O)n2n(c1=O)[C@H]1[C@H](O)[C@@H]3O[C@@H]3C(=NOC[C@@H](O)COCc3ccco3)[C@H]1CC2
composite z-score [1]: 0.188
z-score [2]: 0.0859 (inactive)
z-score [3]: 0.171 (inactive)
z-score [4]: -0.36 (inactive)
composite z-score [5]: 0.14
z-score [6]: -0.0342 (inactive)
composite z-score [7]: -0.171
composite z-score [8]: 0.426
composite z-score [9]: 0.775
composite z-score [10]: 0.0574
composite z-score [11]: 0.608
composite z-score [12]: -0.198
composite z-score [13]: -0.505
z-score [14]: -0.695 (inactive)
composite z-score [15]: 0.131
composite z-score [16]: 0.698
composite z-score [17]: 0.475
composite z-score [18]: 0.541
composite z-score [19]: 0.0999
composite z-score [20]: 0.0409

COC(=O)CC=C[C@@H](C)[C@H](OC)c1ccccc1Br
composite z-score [1]: 0.0909
z-score [2]: 0.703 (inactive)
z-score [3]: -0.636 (inactive)
z-score [4]: -0.417 (inactive)
composite z-score [5]: 0.154
z-score [6]: 0.469 (inactive)
composite z-score [7]: -0.188
composite z-score [8]: 0.462
composite z-score [9]: -0.105
composite z-score [10]: -0.113
composite z-score [11]: -0.581
composite z-score [12]: -0.133
composite z-score [13]: -0.499
z-score [14]: -0.0767 (inactive)
composite z-score [15]: 0.0042
composite z-score [16]: 0.169
composite z-score [17]: 0.181
composite z-score [18]: 0.231
composite z-score [19]: 0.503
composite z-score [20]: 0.887

O=C1[C@H]2[C@H]3[C@H](O)[C@H](O)CC(=NOC[C@@H](O)COCc4ccco4)[C@H]3CC[C@H]2C(=O)N1C1CCCCC1
composite z-score [1]: 1.1
z-score [2]: 0.432 (inactive)
z-score [3]: -0.299 (inactive)
z-score [4]: 0.356 (inactive)
composite z-score [5]: -0.522
z-score [6]: -0.263 (inactive)
composite z-score [7]: -0.0841
composite z-score [8]: 1.19
composite z-score [9]: 0.214
composite z-score [10]: -0.0141
composite z-score [11]: 0.508
composite z-score [12]: -0.565
composite z-score [13]: -1.6
z-score [14]: -1.13 (inactive)
composite z-score [15]: 0.0351
composite z-score [16]: 1.16
composite z-score [17]: 0.623
composite z-score [18]: 0.499
composite z-score [19]: 0.942
composite z-score [20]: 1.31

CO[C@H]([C@@H](C)[C@H](OC)c1ccccc1)[C@H](C)[C@@H](OC)[C@H](C)C(C)=O
composite z-score [1]: -0.694
z-score [2]: 0.474 (inactive)
z-score [3]: -0.0357 (inactive)
z-score [4]: -0.175 (inactive)
composite z-score [5]: -0.391
z-score [6]: 0.243 (inactive)
composite z-score [7]: -0.0159
composite z-score [8]: -0.233
composite z-score [9]: -0.177
composite z-score [10]: -0.0996
composite z-score [11]: -0.275
composite z-score [12]: -0.442
composite z-score [13]: -0.117
z-score [14]: 0.116 (inactive)
composite z-score [15]: 0.173
composite z-score [16]: -0.641
composite z-score [17]: -0.577
composite z-score [18]: -0.523
composite z-score [19]: 0.345
composite z-score [20]: 0.782

Cc1ccc(S[C@]2(C(=O)O)CC(=O)N(Cc3ccccc3)[C@@H]2c2ccc(CO)cc2I)cc1
composite z-score [1]: 0.135
z-score [2]: -0.866 (inactive)
z-score [3]: -1.17 (inactive)
z-score [4]: 1.29 (inactive)
composite z-score [5]: 1.28
z-score [6]: -0.104 (inactive)
composite z-score [7]: -0.103
composite z-score [8]: -0.404
composite z-score [9]: -0.683
composite z-score [10]: -0.261
composite z-score [11]: 1.17
composite z-score [12]: -0.0401
composite z-score [13]: 0.894
z-score [14]: -0.982 (inactive)
composite z-score [15]: -0.406
composite z-score [16]: -0.0099
composite z-score [17]: -0.814
composite z-score [18]: -0.417
composite z-score [19]: -0.776
composite z-score [20]: 0.84

CN1C(=O)C2C=CC(C(O)c3ccc(Br)cc3)N(N(c3ccccc3)c3ccccc3)C2C1=O (stereo not given)
composite z-score [1]: 0.289
z-score [2]: 0.351 (inactive)
z-score [3]: 1.27 (inactive)
z-score [4]: 2.27 (inactive)
composite z-score [5]: 1.94
z-score [6]: -1.24 (inactive)
composite z-score [7]: 0.238
composite z-score [8]: -0.482
composite z-score [9]: 0.585
composite z-score [10]: 0.146
composite z-score [11]: 0.259
composite z-score [12]: 0.359
composite z-score [13]: 1.04
z-score [14]: 0.605 (inactive)
composite z-score [15]: -0.14
composite z-score [16]: -0.0403
composite z-score [17]: -0.211
composite z-score [18]: 0.0397
composite z-score [19]: -0.626
composite z-score [20]: 1.26

O=C1C[C@@H](O)[C@@H](O)[C@@H]2[C@@H]3C(=O)N(c4cccc(Oc5ccccc5)c4)C(=O)[C@@H]3CC[C@@H]12
composite z-score [1]: 0.766
z-score [2]: -0.336 (inactive)
z-score [3]: -0.444 (inactive)
z-score [4]: -0.622 (inactive)
composite z-score [5]: 1.42
z-score [6]: 0.185 (inactive)
composite z-score [7]: -0.177
composite z-score [8]: 0.468
composite z-score [9]: 1.09
composite z-score [10]: 0.126
composite z-score [11]: 0.87
composite z-score [12]: -0.0115
composite z-score [13]: -0.464
z-score [14]: 0.0249 (inactive)
composite z-score [15]: 0.806
composite z-score [16]: 0.655
composite z-score [17]: 0.387
composite z-score [18]: 0.925
composite z-score [19]: 0.987
composite z-score [20]: -0.0789

COCCCNC(=O)[C@@]1(C)c2ccccc2C(=O)N(Cc2ccc(OC(F)(F)F)cc2)[C@H]1c1ccc(CO)cc1
composite z-score [1]: 0.289
z-score [2]: -0.0965 (inactive)
z-score [3]: 0.203 (inactive)
z-score [4]: -0.35 (inactive)
composite z-score [5]: -0.0493
z-score [6]: 0.93 (inactive)
composite z-score [7]: 0.134
composite z-score [8]: -0.598
composite z-score [9]: -0.519
composite z-score [10]: 0.146
composite z-score [11]: 0.655
composite z-score [12]: 0.506
composite z-score [13]: 0.973
z-score [14]: -0.346 (inactive)
composite z-score [15]: -0.527
composite z-score [16]: -1.3
composite z-score [17]: -1.11
composite z-score [18]: -0.851
composite z-score [19]: -0.401
composite z-score [20]: 0.153

O=C1CCCC=C1C(O)CCOCc1ccccc1 (stereo not given)
composite z-score [1]: -0.195
z-score [2]: -0.385 (inactive)
z-score [3]: -0.82 (inactive)
z-score [4]: -1.15 (inactive)
composite z-score [5]: -1.08
z-score [6]: -0.546 (inactive)
composite z-score [7]: -0.224
composite z-score [8]: 0.355
composite z-score [9]: -0.834
composite z-score [10]: -0.0828
composite z-score [11]: 0.265
composite z-score [12]: -0.229
composite z-score [13]: -0.513
z-score [14]: 0.322 (inactive)
composite z-score [15]: 0.154
composite z-score [16]: -0.391
composite z-score [17]: 0.255
composite z-score [18]: -0.0207
composite z-score [19]: 0.428
composite z-score [20]: 0.13
